Data taken from PubChem BioAssay (EPA / NIEHS).
Several values for one entry are separate records, joined by “and”; a condition that tells them apart may be missing. Equal values may be shown once. Results filed as inconclusive are left out. Activity calls are given as the source filed them. The calls were made as follows: active = hit-call score of the fitted dose curve at least 0.9, where 1 is the maximum; inconclusive = response in the unintended direction; inactive = score below 0.9.

Target: Peroxisome proliferator-activated receptor gamma (Homo sapiens) (UniProt P37231)
Assay: ATG_PPARg_TRANS: Attagene TRANS-FACTORIAL HepG2 Assay for human Peroxisome Proliferator-activated Receptor-gamma (PPARg) (AID 2283007)
Protocol: ATG_TRANS is a cell-based, multiplexed-readout assay that uses HepG2, a human liver cell line, with measurements taken at 24 hours after chemical dosing in a 24-well plate.ATG_PPARg_TRANS is one of 30 assay component(s) measured or calculated from the ATG_TRANS assay. It is designed to make measurements of mRNA induction, a form of inducible reporter, as detected with fluorescence intensity signals by Reverse transcription polymerase chain reaction (RT-PCR) and Capillary electrophoresis technology.Data from the assay component ATG_PPARg_TRANS was analyzed into 1 assay endpoint. This assay endpoint, ATG_PPARg_TRANS, was analyzed in the positive analysis fitting direction relative to DMSO as the negative control and baseline of activity. Using a type of inducible reporter, measures of mRNA for gain-of-signal activity can be used to understand the reporter gene at the transcription factor-level as they relate to the gene PPARG. Furthermore, this assay endpoint can be referred to as a primary readout, because this assay has produced multiple assay endpoints where this one serves a reporter gene function. To generalize the intended target to other relatable targets, this assay endpoint is annotated to the nuclear receptor intended target family, where the subfamily is non-steroidal.
Human liver HepG2 cells are transiently transfected with multiple reporter transcription units (MRTUs) in 6-well plates using FuGene 6 reagent (Roche; 3 ml FuGene/1 mg DNA). The MRTU constructs are regulated by a cis-regulating element (promoter). […] A major difference between the CIS and TRANS system is that in CIS activities of endogenous TFs are measured, whereas the TRANS assay evaluates changes in activities of exogenous, chimeric NR-Gal4 proteins. […] At the end of 24 hour incubation, total RNA was isolated using TriZol reagent (Invitrogen). The isolated RNA is then reverse-transcribed using oligo(dT) primer and Mo-MLV reverse transcriptase (Invitrogen) with DNAse I (Ambion) treatment for 30 min. The one-tenth of the produced cDNA was amplified by PCR using Taq DNA polymerase (Invitrogen) and two reporter sequence-specific primers. The PCR products were fluorescently labeled by primer extension with 6-arboxyfluorescein (6-FAM) 5'-labeled reporter sequence-specific primer (2 min at 95 C, 20 s at 68 C and 10 min at 72 C) and these products were digested with 5U of HpaI (New England Biolabs) for 2h at 37 C. The fragments were purified using Qiaquick PCR columns (Qiagen), analyzed on an ABI 3130xL genetic analyzer (Applied Biosystems) with peak positions identified by using a set of X-rhodamine (ROX)-labeled MapMarker1000 molecular weight standards (BioVentures). The raw capillary electrophoresis data was processed using Attagraph software (Attagene).

Chain of Peroxisome proliferator-activated receptor gamma (Homo sapiens) (P37231 whole entry, looked up): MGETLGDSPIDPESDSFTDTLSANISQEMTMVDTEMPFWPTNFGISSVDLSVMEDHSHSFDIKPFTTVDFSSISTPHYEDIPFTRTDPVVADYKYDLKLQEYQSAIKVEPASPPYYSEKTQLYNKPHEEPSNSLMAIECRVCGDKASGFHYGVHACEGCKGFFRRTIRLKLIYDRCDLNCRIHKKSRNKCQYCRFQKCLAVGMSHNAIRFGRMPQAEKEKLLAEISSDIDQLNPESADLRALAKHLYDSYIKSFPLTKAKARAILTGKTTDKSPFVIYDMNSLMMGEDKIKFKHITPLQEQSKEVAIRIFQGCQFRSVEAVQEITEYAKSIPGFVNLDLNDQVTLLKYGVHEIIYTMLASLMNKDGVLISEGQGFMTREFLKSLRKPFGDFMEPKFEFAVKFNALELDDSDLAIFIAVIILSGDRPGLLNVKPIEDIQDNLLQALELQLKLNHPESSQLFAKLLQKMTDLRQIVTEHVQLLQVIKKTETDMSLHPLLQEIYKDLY

Row | SMILES | AC50 | outcome
1 | Cc1cc(SCc2sc(-c3ccc(C(F)(F)F)c(F)c3)nc2C)ccc1OCC(=O)O | 0.887 µM (active) | 
2 | CC(C)(c1ccc(O)c(-c2ccccc2)c1)c1ccc(O)c(-c2ccccc2)c1 | 1.61 µM (active) | 
3 | CN(N=O)c1ccc([N+](=O)[O-])cc1 | 31.9 µM (active) | 
4 | O=C(O)COc1ccc(Cl)cc1 |  | inactive
5 | C1CN2CCN1CC2 |  | inactive
6 | C[N+](C)(C)Cc1ccccc1 |  | inactive
7 | CN(N=O)C(N)=O |  | inactive
8 | CC(C)(COCC1CO1)COCC1CO1 (stereo not given) |  | inactive
9 | Cc1cccc(OP(=O)(Oc2cccc(C)c2)Oc2cccc(C)c2)c1 | 13.9 µM (active) | 
10 | O=[N+]([O-])c1ccccc1O |  | inactive
11 | CC(=Cc1ccccc1)[N+](=O)[O-] | 3.91 µM (active) | 
12 | N#CCCC(Br)(C#N)CBr (stereo not given) |  | inactive
13 | CCCCN(CCCCO)N=O |  | inactive
14 | CCC[CH2][Sn]([Cl])([Cl])[CH2]CCC | 0.73 µM (active) | 
15 | CC(C)(C)c1ccccc1O |  | inactive
16 | CC(C)[C@H](C(=O)OC(C#N)c1cccc(Oc2ccccc2)c1)c1ccc(OC(F)F)cc1 (stereo not given in full) |  | inactive
17 | N#CCC#N |  | inactive
18 | O=C(O)c1cc(I)cc(I)c1I | 11.9 µM (active) | 
19 | CCOCn1c(-c2ccc(Cl)cc2)c(C#N)c(Br)c1C(F)(F)F | 4.71 µM (active) | 
20 | COc1ccccc1N |  | inactive

Row | SMILES | AC50 | outcome
21 | Cc1ccc(OP(=O)(Oc2ccc(C)cc2C)Oc2ccc(C)cc2C)c(C)c1 | 1.3 µM (active) | 
22 | Nc1ccc(Br)cc1 |  | inactive
23 | COCC(=O)N(c1c(C)cccc1C)[C@H](C)C(=O)OC |  | inactive
24 | Nc1cccnc1 |  | inactive
25 | c1csc(-c2ccc(-c3cccs3)s2)c1 | 1.7 µM (active) | 
26 | C=CC(Cl)CCl (stereo not given) |  | inactive
27 | CCOP(=S)(OCC)OP(=S)(OCC)OCC | 25.8 µM (active) | 
28 | CC1(C)[C@H](C(=O)O[C@H](C#N)c2cccc(Oc3ccccc3)c2)[C@@H]1/C=C(\Cl)C(F)(F)F | 5.86 µM (active) and 4.64 µM (active) | 
29 | CC(C=O)Cc1ccc2c(c1)OCO2 (stereo not given) |  | inactive
30 | CCOC(=O)OC1=C(c2cc(C)ccc2C)C(=O)NC12CCC(OC)CC2 (stereo not given) |  | inactive
31 | COC(=O)c1cc(Oc2ccc(Cl)cc2Cl)ccc1[N+](=O)[O-] | 20 µM (active) | 
32 | Clc1cnc(Oc2ccc(Oc3ncc(Cl)cc3Cl)cc2)c(Cl)c1 | 16.7 µM (active) | 
33 | CCCCN(CCCC)C(=S)[S-].CCCCN(CCCC)C(=S)[S-].[Ni+2] |  | inactive
34 | CCCCCCCCCCCCBr | 43.3 µM (active) | 
35 | OC(c1ccc(Cl)cc1)(c1ccc(Cl)cc1)c1cccnc1 |  | inactive
36 | [F][Sn]([c]1ccccc1)([c]1ccccc1)[c]1ccccc1 | 0.0401 µM (active) | 
37 | Oc1c(Br)cc(Br)cc1Br | 11.9 µM (active) | 
38 | CC(C)N(C(=O)CCl)c1ccccc1 | 3.21 µM (active) | 
39 | CCCCCCCCCCCCN(C)C |  | inactive
40 | Nc1c(Oc2ccccc2)cc(O)c2c1C(=O)c1ccccc1C2=O | 6.44 µM (active) | 
